Assay results published in PubChem BioAssay AID463173 (ICCB-Longwood Screening Facility, Harvard Medical School, 2010).
Among all 52,000 compounds or so, about 4,300 (8.3%) were called active. No stated cut-off is given here; in the data, active means survival mostly below about 52% (no sharp cut-off); inactive means mostly above about 56%. For the sample, actives were picked, then their nearest neighbours and some compounds at random.

What follows are compounds tested on DeltatarO mutant (assay: growth inhibition of S. aureus wild type versus tarO mutant, primary screen, teichoic acid synthesis inhibitors, RN4220, OD600 (AID 463173)). Details: OD600, 18 h, hits give low values, screened at 18.75 µg/mL (by protocol).

Q: `CCOC(=O)c1c(C)n(-c2ccccc2)c2ccc(OC(=O)COc3ccccc3)cc12` was tested. Which survival did it give?
A: Its survival is 70% (inactive).

Q: With `CN(Cc1ccccc1)C(C(=O)NC1CCCCC1)c1ccc(Cl)cc1` (stereo unspecified) as the compound, how does the survival read?
A: The survival was 37% (active).

Q: How did the survival turn out when `COc1ccccc1C1CC(=O)NC(C)=C1C(=O)OC1CCCCCC1` (stereo unspecified) was run?
A: Its survival is 86% (inactive).

Q: `CCn1c2ccccc2c2cc(CN3CCN(Cc4ccc(Cl)cc4)CC3)ccc21` was tested. Which survival did it give?
A: The survival was -1% (active).

Q: How did the survival turn out when `CCCCN(C)C(=O)C1CCC(Cn2c(=O)[nH]c3ccsc3c2=O)CC1` (stereo unspecified) was run?
A: The survival was 0% (active).

Q: `CCOc1nc(Nc2ccccc2)nc(OCC)n1` was tested. Which survival did it give?
A: The survival was 115% (inactive).

Q: How did the survival turn out when `Cc1ccc2oc(-c3ccc(C)c(NC(=O)c4ccc(-c5ccccc5[N+](=O)[O-])o4)c3)nc2c1` was run?
A: Its survival is 68% (inactive).

Q: `CCCCN1CC(c2nc3ccccc3n2CCCCOc2ccc(C)c(C)c2)CC1=O` (stereo unspecified) was tested. Which survival did it give?
A: Its survival is 20% (active).

Q: For `CC1CCc2c(sc3nnn(Cc4ccccc4)c(=O)c23)C1` (stereo unspecified), which survival is on record?
A: Its survival is 3% (active).

Q: For `COc1ccc(NC(=O)Cn2c(=O)n(CCCC(=O)NCc3ccccc3Cl)c(=O)c3ccccc32)c(OC)c1`, which survival is on record?
A: Its survival is 125% (inactive).

Q: Which survival does the source give for `O=C(CSc1nc2c([nH]c3ccccc32)c(=O)n1-c1ccccc1)c1ccccc1` here?
A: The survival was 77% (inactive).

Q: For `Cc1ccc(C(c2nnnn2C2CCCC2)N2CCc3ccccc32)cc1` (stereo unspecified), which survival is on record?
A: Its survival is 100% (inactive).

Q: For `COc1ccc(NC(=O)Cn2cc(C(=O)c3ccccc3)c(=O)c3cc(OC)ccc32)c(OC)c1`, which survival is on record?
A: Its survival is 92% (inactive).

Q: `O=c1c(N2CCc3ccccc3C2)csc2ccc(Br)cc12` was tested. Which survival did it give?
A: The survival was 78% (inactive).

Q: Which survival does the source give for `COc1ccc(CN2CCN(S(=O)(=O)c3ccc(NC(C)=O)cc3)CC2)c(OC)c1OC` here?
A: Its survival is 61% (inactive).

Q: Which survival does the source give for `O=C(Nc1ccc(F)c(Cl)c1)N1CC=C(c2c[nH]c3ccccc23)CC1` here?
A: The survival was 77% (inactive).

Q: How did the survival turn out when `CCc1ccc(N2C(=O)CSC23C(=O)N(Cc2cccc(F)c2)c2ccccc23)cc1` (stereo unspecified) was run?
A: The survival was 124% (inactive).

Q: `CCCCc1nn2c(=O)cc(COC(=O)c3ccccc3NC(=O)C3CCCCC3)nc2s1` was tested. Which survival did it give?
A: Its survival is 71% (inactive).

Q: With `Cc1ccccc1-c1noc(CSc2nc3ccccc3[nH]2)n1` as the compound, how does the survival read?
A: Its survival is 57% (inactive).

Q: `COc1ccc(-n2nc(C(=O)Nc3ccccn3)c3c4ccccc4n(C)c3c2=O)cc1` was tested. Which survival did it give?
A: The survival was 72% (inactive).

Q: `COc1ccc(CCN2C(=O)c3oc4cc(C)cc(C)c4c(=O)c3C2c2ccc(F)cc2)cc1OC` (stereo unspecified) was tested. Which survival did it give?
A: Its survival is 56% (inactive).

Q: Which survival does the source give for `COC(=O)c1ccc(Cn2c(=O)cc(C)c3c(C)nn(C)c32)cc1` here?
A: Its survival is 66% (inactive).

Q: `Cc1cccc(N(C)S(=O)(=O)c2nnc(NC(=O)c3cccs3)s2)c1` was tested. Which survival did it give?
A: Its survival is 26% (active).

Q: With `CCN(c1ccccc1C)S(=O)(=O)c1nnc(NC(=O)c2ccc(OC)c(OC)c2)s1` as the compound, how does the survival read?
A: Its survival is 40% (active).

Q: For `COc1ccc(C(=O)Nc2nnc(S(=O)(=O)N3CCN(c4ccc(C)cc4)CC3)s2)cc1`, which survival is on record?
A: Its survival is 48% (active).

Q: `CCOC(=O)c1ccc(N2C(=O)c3n[nH]c(-c4ccco4)c3C2c2ccc(F)cc2)cc1` (stereo unspecified) was tested. Which survival did it give?
A: Its survival is 22% (active).

Q: For `Cc1ccc(C)c(CN2CCCN(Cc3ccc(F)cc3)S2(=O)=O)c1`, which survival is on record?
A: The survival was -5% (active).

Q: For `CCS(=O)(=O)N1CCCc2cc(C(=O)Nc3cccc(C(C)=O)c3)ccc21`, which survival is on record?
A: Its survival is 89% (inactive).

Q: For `COC(=O)c1c(NC(=O)COc2cc(C)ccc2C(C)C)sc2c1CCC(C)C2` (stereo unspecified), which survival is on record?
A: Its survival is 61% (inactive).

Q: How did the survival turn out when `CCOCCCNC(=O)CCC(=O)NNc1nc2ccccc2c2nc(-c3ccccc3)nn12` was run?
A: The survival was 83% (inactive).

Q: Which survival does the source give for `CCn1c(=O)c2cc(C(=O)NCCc3cccc(C)c3)sc2c2ccccc21` here?
A: The survival was 70% (inactive).

Q: With `N#C/C(=C/c1ccccc1Cl)c1nc(-c2cc3ccccc3oc2=O)cs1` as the compound, how does the survival read?
A: Its survival is 81% (inactive).

Q: Which survival does the source give for `Cc1cccc(-c2nc3c4ccccc4nc(N4CCN(c5cccc(Cl)c5)CC4)n3n2)c1` here?
A: The survival was 71% (inactive).

Q: For `Cc1cc(C)nc(-n2nc(C)c3c2N(Cc2ccccc2C)C(=O)CC3c2ccc(Cl)cc2)n1` (stereo unspecified), which survival is on record?
A: The survival was 72% (inactive).

Q: For `CC(C)Cn1c(=O)c2ccccc2n2c(CCC(=O)N3CCN(c4ccccc4F)CC3)nnc12`, which survival is on record?
A: Its survival is 92% (inactive).

Q: With `CCOC(=O)c1cc(NC(=O)c2ccc(OC)cc2)c(=O)n2c1oc1ccc(Cl)cc12` as the compound, how does the survival read?
A: Its survival is 46% (active).

Q: For `COc1ccc(-c2noc(-c3ccc(NC(C)c4ccccc4)c([N+](=O)[O-])c3)n2)cc1OC` (stereo unspecified), which survival is on record?
A: The survival was 65% (inactive).

Q: `CN1CCN(c2ncc3c(n2)CCN(Cc2cc(Br)cs2)C3)CC1` was tested. Which survival did it give?
A: The survival was 109% (inactive).

Q: Which survival does the source give for `CCOC(=O)c1c(-c2ccccc2)oc2ccc(NS(=O)(=O)c3ccc(C)cc3)cc12` here?
A: The survival was 83% (inactive).

Q: For `CC(=O)c1cc2c(cc1N/C(=N/S(=O)(=O)c1ccc(Br)cc1)c1ccccc1)OCO2`, which survival is on record?
A: Its survival is 69% (inactive).

Q: For `COc1cccc(CNC(=O)CSc2nc3ccccc3nc2Cc2ccccc2)c1`, which survival is on record?
A: The survival was 69% (inactive).

Q: With `Cc1ccc(-c2nc3n(n2)C(c2ccccc2Cl)C=C(c2ccc(Cl)cc2)N3)cc1` (stereo unspecified) as the compound, how does the survival read?
A: Its survival is 95% (inactive).

Q: With `N#C/C(=C(/O)CN1C(=O)c2ccccc2C1=O)c1nc2ccccc2[nH]1` as the compound, how does the survival read?
A: The survival was 76% (inactive).

Q: `Cc1nn(-c2ccccc2)c2c1N(CCCC(=O)NCc1ccc(Cl)cc1)C(=O)CS2` was tested. Which survival did it give?
A: Its survival is 94% (inactive).

Q: `COc1ccc(NCc2cccn2-c2nnc(N3CCC(C)CC3)s2)c(OC)c1` was tested. Which survival did it give?
A: The survival was 73% (inactive).

Q: For `CC(C)Oc1ccc(C(=O)N2CCN(CCc3ccccn3)CC2)cc1`, which survival is on record?
A: The survival was 68% (inactive).

Q: With `Cc1ccc(S(=O)(=O)N(CC(O)Cn2c3ccccc3c3ccccc32)c2cccc(C(=O)NCCO)c2)cc1` (stereo unspecified) as the compound, how does the survival read?
A: Its survival is 56% (inactive).

Q: With `COc1ccc(C(=O)N2CCC(C(=O)O)CC2)cc1` as the compound, how does the survival read?
A: Its survival is 97% (inactive).

Q: How did the survival turn out when `COc1cccc(-c2nc(SCC(=O)Nc3ccc4c(c3)OCCO4)c(-c3ccccc3)[nH]2)c1` was run?
A: The survival was 54% (inactive).

Q: How did the survival turn out when `COc1ccc(Nc2ncnc3onc(C)c23)cc1Cl` was run?
A: Its survival is 87% (inactive).

Q: How did the survival turn out when `CCN(Cc1ccccc1)c1ncnc2c1nnn2C` was run?
A: Its survival is 57% (inactive).

Q: With `CCOC(=O)c1c(-c2ccccc2)oc2cc(Br)c(OCC(N)=O)cc12` as the compound, how does the survival read?
A: Its survival is 79% (inactive).

Q: How did the survival turn out when `CS(=O)(=O)N1CCC(n2c(C(F)(F)F)nc3cccnc32)CC1` was run?
A: Its survival is 47% (active).

Q: `Cc1ccccc1NC(=O)c1c(C)oc2ccc(O)c(CN3CCCCCC3)c12` was tested. Which survival did it give?
A: The survival was 107% (inactive).

Q: `COc1ccc(C)cc1NC(=O)CSc1ncc2c(n1)-c1ccc(Cl)cc1N(Cc1ccccc1)S2(=O)=O` was tested. Which survival did it give?
A: Its survival is 78% (inactive).

Q: Which survival does the source give for `Cc1ccc(CN2CCc3nc(N4CCN(c5ncccn5)CC4)ncc3C2)cc1` here?
A: Its survival is 117% (inactive).

Q: For `COC(=O)c1c(NC(=O)CCCOc2ccc(C)cc2)sc2c1C(C(=O)OC)CC2` (stereo unspecified), which survival is on record?
A: Its survival is 44% (inactive).

Q: `CCCCOc1ccccc1C(=O)Nc1onc2c1CCCC2` was tested. Which survival did it give?
A: Its survival is 55% (inactive).

Q: `O=C(NCc1cccs1)C1CCN(C(=O)N2CCOc3ccccc32)CC1` was tested. Which survival did it give?
A: The survival was 107% (inactive).

Q: Which survival does the source give for `c1ccc(CN2CCCN(c3nc4c(c(NCCN5CCOCC5)n3)CCCC4)CC2)cc1` here?
A: Its survival is 103% (inactive).

Q: `CCOc1ccc(CNC(=O)c2ccc3c(c2)nc2n3CCOC2)cc1OC` was tested. Which survival did it give?
A: Its survival is 6% (active).
